# Rows were chosen to be rich in hits. Some 32% of all compounds tested hit in one or more screens of this group.
# CYP2C19 activ: increases human CYP2C19 enzyme activity; P33261; recombinant CYP2C19, luciferin-H EGE luminescence; active compounds read high; 0 = fully inhibited enzyme, 1 = untreated enzyme; activation factor at 5 µM; 96,000 tested, under 10 active; AID 1025;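 active = activation factor of at least 2 at 5 µM in the primary screen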
# Target sequence (P33261 whole entry, looked up): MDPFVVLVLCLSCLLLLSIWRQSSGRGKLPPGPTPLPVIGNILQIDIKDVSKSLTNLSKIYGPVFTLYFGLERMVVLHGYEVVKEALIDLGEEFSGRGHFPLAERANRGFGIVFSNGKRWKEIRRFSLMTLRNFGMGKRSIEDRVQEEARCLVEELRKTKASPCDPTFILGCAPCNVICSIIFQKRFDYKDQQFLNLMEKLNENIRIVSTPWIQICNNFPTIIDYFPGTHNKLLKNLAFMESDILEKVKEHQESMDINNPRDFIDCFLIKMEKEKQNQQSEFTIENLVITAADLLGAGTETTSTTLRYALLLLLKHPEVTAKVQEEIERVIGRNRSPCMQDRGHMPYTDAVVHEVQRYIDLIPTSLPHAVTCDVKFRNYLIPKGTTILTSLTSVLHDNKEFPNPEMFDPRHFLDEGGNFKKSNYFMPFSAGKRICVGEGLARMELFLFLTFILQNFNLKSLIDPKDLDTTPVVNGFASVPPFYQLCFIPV
# CYP2C9 inh: blocks human cytochrome P450 2C9. CYP2C9 Supersomes, luciferin-H conversion, luminescence. hit rate 20% among 96,000. inhibition, % at 5 µM;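 active = blocking of liver enzyme CYP2C9 beyond about 50% at 5 µM, limit read from the data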
# CYP2C19 inh: inhibitors of human CYP2C19; hit rate 21% among 96,000; inhibition, % at 5 µM; AID 778; P33261; CYP2C19 Supersomes, luciferin-H EGE luminescence, 30 min;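 active = CYP2C19 inhibition above a set limit at 5 µM in the primary screen, cut at about 50% in these data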
# PostGolgi yeast: growth inhibition of a yeast mutant, post-Golgi transport screen | hit rate 0.9% among 98,000 | AID 739 | post-Golgi transport phenotypic cell assay | inhibition, % at 10 µM;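 note: yeast cells grown in 1536-well plates; yeast grown about 18 h at 30C before absorbance read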
# CYP2C9 activ: CYP2C9 (human) activation | recombinant CYP2C9, luciferin-H conversion, luminescence; active compounds read high; factor 1 = untreated enzyme, 0 = blocked | activation factor at 5 µM | hit rate 1.4% among 96,000 | AID 1024;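 active = activation factor of 2 or more for CYP2C9 at a 5 µM dose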
# PostGolgi ctrl: growth of the yeast control strain, post-Golgi counter-screen | efflux-deficient yeast background strain, growth absorbance A615, 16 h | inhibition, % at 10 µM | hit rate 5% among 98,000 | AID 738
# Numbers stand for hits; . = inactive; / = no result given. Cut-off read from the data, not from the text of the source, unless noted: active = inhibition above about 30%; inactive = the rest.
SMILES,CYP2C19 activ,CYP2C9 inh,CYP2C19 inh,PostGolgi yeast,CYP2C9 activ,PostGolgi ctrl
CN1CCC(N(C)CC(=O)Nc2cccc(Oc3ccccc3)c2)CC1,.,.,.,.,.,.
CCCCn1c(SCC(=O)Nc2nc(C)cs2)nnc1-c1cccnc1,.,.,.,.,.,39.4
O=C(CN1CCOCC1)NC1CC2CCC1C2 (configuration not stated),.,.,.,.,.,.
O=C(NNC(=O)c1cc(-c2ccccc2)nc2ccccc12)Nc1cccc(Cl)c1,.,74.7,.,.,.,.
COc1ccc(S(=O)(=O)N(C)CC(=O)Nc2ccccc2OC)cc1,.,.,73,.,.,.
O=C1c2ccccc2C(=O)N1CC1c2ccccc2CCN1C(=O)N1CCOCC1 (configuration not stated),.,.,.,.,.,.
Cc1cc(N2CCC(C(=O)N3CCN(c4cccc(C)c4C)CC3)CC2)n2ncnc2n1,.,.,.,.,.,.
CCn1nnnc1NCc1ccc(N2CCCC2)cc1,.,81,79,.,.,.
N#CCCn1c(C(C#N)(CCC#N)CCC#N)nc2ccccc21,.,.,.,.,.,.
N#CC(c1cccc(Cl)c1)c1ncc(C(F)(F)F)cc1Cl (configuration not stated),.,.,88.8,.,.,.
COc1cc(OC)c(C2C(C(=O)Nc3ccccc3)=C(C)Nc3ncnn32)cc1OC (configuration not stated),.,.,.,.,.,.
CCN(CCN(C)C)C(=O)Cn1ncc2c1-c1cc(C)ccc1OC2,.,.,.,.,.,.
COCCn1c(-c2ccc(OC)cc2)cnc1SCC(=O)Nc1cccc2ccccc12,.,72,67,.,.,.
Cc1ccc(C)c(-n2c(Cc3cc(=O)[nH]c(=O)[nH]3)nnc2SC(C)C)c1,.,.,.,.,.,.
CCCOc1ccc(CSc2nnc(CCC)n2N)cc1,.,55,66,.,.,.
CCN(CC)S(=O)(=O)c1cccc(-c2nnc(SCc3ncc(-c4ccccc4)o3)n2C)c1,.,51,.,.,.,.
O=C(c1ccccc1)N1CCN(Cc2c[nH]c3ccccc23)CC1,.,.,65,.,.,.
COc1cccc(-c2ccc(=O)n(CC(=O)Nc3cc4c(cc3NC(C)=O)OCCO4)n2)c1,.,.,68.8,.,.,.
CCCCCOC(=O)Cn1c(SCC(=O)Nc2ccccc2)nc2c1c(=O)[nH]c(=O)n2C,.,.,.,.,.,.
Cc1csc(SCc2nnc(-c3ccccc3Br)o2)n1,.,.,60.5,.,.,.
Cc1cc(C)n2nc(SC(C)C(=O)NCc3ccco3)nc2n1 (configuration not stated),.,.,.,.,.,.
COc1cc2c(C(=O)NCCCOC(C)C)cn(CC(C)C)c(=O)c2cc1OC,.,.,.,.,.,.
CC(C)Oc1ccc(CNC(=O)CC(c2ccccc2)c2cc(Cl)ccc2O)cc1 (configuration not stated),.,96,87,.,.,.
O=C(c1cc2ccccn2n1)N1CCN(Cc2ccccc2)CC1,.,.,96,.,.,.
CCOC(=O)c1cc(CC)sc1N,.,.,.,.,.,30
CC1CCN(c2c(NCc3ccc(C(=O)N4CCc5ccccc54)cc3)c(=O)c2=O)CC1,.,.,.,.,.,.
CC(C)OC(=O)c1c(NC(=O)Cn2cnc([N+](=O)[O-])n2)sc2c1CCCC2,.,.,.,.,.,.

# Source: PubChem
